# KCNQ2 pot = enhances the rat KCNQ2 potassium channel; O88943; CHO-K1 KCNQ2, FluxOR thallium flux fluorescence; active compounds read high; B-score at 10 µM; hit rate 0.54% among 310,000; AID 2239;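 active = fluorescence ratio B-score at least 3 SD of library B-scores, with initial fluorescence B-score within 3 of them, cut at about 5.3 in these data; same plate scores as AID 2156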;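 note: B-score of peak minus minimum over baseline fluorescence ratio after K+ and Tl+ stimulus; positive B-score means potentiation of KCNQ2 with more thallium influx and brighter signal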
# Target sequence (O88943 whole entry, looked up): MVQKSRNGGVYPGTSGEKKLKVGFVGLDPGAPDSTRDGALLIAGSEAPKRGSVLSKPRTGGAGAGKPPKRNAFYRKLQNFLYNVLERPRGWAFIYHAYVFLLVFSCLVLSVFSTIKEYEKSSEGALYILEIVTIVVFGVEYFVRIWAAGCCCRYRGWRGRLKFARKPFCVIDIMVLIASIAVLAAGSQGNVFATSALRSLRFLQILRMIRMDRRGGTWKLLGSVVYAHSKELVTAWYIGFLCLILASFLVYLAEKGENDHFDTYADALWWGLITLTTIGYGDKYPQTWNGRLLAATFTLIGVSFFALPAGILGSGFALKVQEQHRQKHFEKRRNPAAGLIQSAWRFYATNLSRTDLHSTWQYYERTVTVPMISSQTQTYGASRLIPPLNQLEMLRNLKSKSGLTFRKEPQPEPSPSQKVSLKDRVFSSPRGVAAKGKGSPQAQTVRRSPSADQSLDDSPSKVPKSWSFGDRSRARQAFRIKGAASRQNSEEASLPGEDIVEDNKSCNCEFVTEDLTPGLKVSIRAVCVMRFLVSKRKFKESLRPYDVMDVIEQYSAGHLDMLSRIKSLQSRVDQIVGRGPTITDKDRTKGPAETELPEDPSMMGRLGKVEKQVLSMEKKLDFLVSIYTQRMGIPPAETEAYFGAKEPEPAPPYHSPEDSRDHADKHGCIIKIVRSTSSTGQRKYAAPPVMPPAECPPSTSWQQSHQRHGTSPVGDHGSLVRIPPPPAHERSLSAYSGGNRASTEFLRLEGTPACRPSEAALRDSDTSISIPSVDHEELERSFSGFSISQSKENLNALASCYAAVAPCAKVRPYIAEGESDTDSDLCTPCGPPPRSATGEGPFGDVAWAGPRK
# KCNQ2 inh = KCNQ2 (rat) channel inhibition | O88943 | CHO-K1 KCNQ2, FluxOR thallium flux, 20 min; active compounds read low | B-score at 10 µM | hit rate 1.1% among 310,000;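 active = fluorescence ratio B-score at most minus 3 library SDs, with starting brightness B-score within 2 library SDs, cut at about -5.5 in these data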
# The depositor's hits bear a star; i = inactive; x = no result given. The list is not random: actives were taken first. Their share in the collection is about 1.6%.
SMILES,KCNQ2 pot,KCNQ2 inh
Fc1ccc(Nc2nc(N3CCOCC3)c3ccccc3n2)cc1,x,i
Nc1cc(N)nc(SCC(=O)NCCC2=CCCCC2)n1,0.09,i
CC(NC(=O)C1CCCC1)c1ccc2c(c1)OCCO2 (configuration not stated),1.78,i
C=C[C@]1(C)C=C2CCC3[C@](C)(CCC[C@@]3(C)C(=O)O)C2CC1 (some centres not stated),x,i
COc1ccccc1CC(=O)NC1CCCCCC1,1.85,i
Cc1nc(Cl)c(C#N)cc1-c1ccccc1,1.36,i
O=C(O)c1ccccc1NS(=O)(=O)c1cccc(C(F)(F)F)c1,x,i
COc1cccc(-c2nnc(NC(C)=O)o2)c1,0.28,i
O=C(CNCc1ccccc1)Nc1cccc(Cl)c1Cl,-6.02,-6.02*
CCN(CC(=O)Nc1ccccc1C(F)(F)F)C(=O)c1oc2c(Cl)cccc2c1C,-6.81,-6.81*
Oc1c(Cl)cc(Cl)cc1C=Nc1ccc(N2CCOCC2)cc1,4.3,i
Cc1ccc(C2(C)NC(=O)N(CC(=O)Nc3cc(S(=O)(=O)N(C)C)ccc3C)C2=O)cc1 (configuration not stated),0.87,i
CCN(CCNC(=O)C1CCCN(Cc2nc(-c3ccc(OC)cc3)oc2C)C1)c1ccccc1 (configuration not stated),-8.68,-8.68*
CC(C)CO/C(=N/S(=O)(=O)c1ccccc1)c1ccccc1,0.96,i
CC1CCN(C(=S)NC(=O)c2cccc([N+](=O)[O-])c2)CC1,2.84,i
CC12CCC(C(=O)Nc3ccc(Cl)cc3)([C@H](Br)C1=O)C2(C)C (some centres not stated),x,i
CC(C)Sc1ccccc1C(=O)Nc1ccc2c(c1)n(C)c(=O)n2C,0.46,i
O=C(OCn1ncc(Br)c(Br)c1=O)c1ccc(F)cc1,-5.6,-5.6*
Cc1ccc(NC(=O)COc2cccc(-n3cnnn3)c2)cc1[N+](=O)[O-],x,i
Cc1nnc(SC(C)C(=O)Nc2ccc(Cl)cn2)n1Cc1ccccc1 (configuration not stated),-6.15,-6.15*
Cc1ccccc1CSCC(=O)Nc1ccccc1Br,x,i
COC(=O)c1ccc(CNC(=O)c2c3c(nc4ccccc24)CCN(Cc2ccccc2)C3)cc1,-6.18,-6.18*
CCC(=O)OCCNc1cc(Sc2nc3ccccc3s2)c2nonc2c1[N+](=O)[O-],-7.54,-7.54*
COc1ccc(CCCC(=O)NCC(=O)N/N=C/c2cc(Cl)ccc2OC)cc1,0.36,i
Cc1cccc(N=Cc2cc3c(cc2[N+](=O)[O-])OCO3)c1,-6.49,-6.49*
SMILES,KCNQ2 pot,KCNQ2 inh
C=CCn1c(CSCc2ccccc2)nnc1SCC(=O)N1CCN(c2ccccc2)CC1,x,i
C/C(=N\NC(=O)c1ccc(CSc2nc(C)cc(C)n2)cc1)c1ccco1,x,i
Cc1cccc(-n2cc(CN(C)Cc3nccn3C)c(-c3cccc(F)c3)n2)c1,-6.71,-6.71*
CC(=O)c1ccc(N(CC(=O)NC2CCCCC2)C(=O)CNC(=O)c2cccs2)cc1,x,i
N/C(=N\OC(=O)c1ccccc1Cl)c1ccccc1,x,i
Cc1cccc(N2CC(C(=O)Nc3ccc4c(c3)OCCO4)CC2=O)c1C (configuration not stated),x,i
Clc1cc(Cl)c(OCCCCn2cncn2)c(Cl)c1,2.38,i
COc1ccc(CN(C)CC(=O)Nc2cccc3ccccc23)cc1F,-5.83,-5.83*
COC(=O)CCC(=O)c1ccc(OC)c(Cl)c1,0.02,i
Cn1c(=O)n(CC(N)=O)c(=O)c2c1nc(Br)n2Cc1ccccc1,0.07,i
Clc1ccc(/C=C/c2nc3ccccc3[nH]2)cc1,x,i
O=C(O)CSc1nnc(CNc2ccc(F)cc2)n1-c1ccccc1,0.62,i
COc1ccc(NC(=O)c2cc(-c3ccc(OC)c(OC)c3)nc3ccccc23)c(OC)c1,-5.87,-5.87*
CCOc1ccc2nc(/N=C/c3c(C)[nH]n(-c4ccc(C)cc4)c3=O)sc2c1,16.7*,i
CCOc1ccc2[nH]c(=O)c(CN(Cc3cccs3)C(CC)c3nnnn3C(C)(C)CC)cc2c1 (configuration not stated),x,i
O=C(NCc1ccccc1)c1ccc(-c2ccccc2F)o1,x,i
Cc1ccc(NC(=O)C(Nc2ccccc2)c2ccccc2)cc1 (configuration not stated),x,i
CCC(CC)C(=O)Oc1c(Sc2ccccc2[N+](=O)[O-])c(C)nn1C(C)(C)C,-6.01,-6.01*
Cc1nn(-c2ccccc2)c(OC(=O)c2cccs2)c1S(=O)(=O)c1ccc([N+](=O)[O-])cc1,0.81,i
CCc1ccc(OCCNC(=O)c2ccccc2SCc2ccccc2)cc1,x,i
O=C(NCc1ccco1)c1cc2nc(C3CC3)cc(C(F)(F)F)n2n1,0.43,i
CC(=O)Nc1ccc(N2C(C(C)=O)=NN(c3ccccc3)C2c2cccs2)cc1 (configuration not stated),0.02,i
COc1cccc(C(c2nnnn2Cc2ccco2)N2CCN(c3cccc(C)c3C)CC2)c1OC (configuration not stated),-6.2,-6.2*
CCOC(=O)c1c(S(=O)(=O)NC2CCN(C(=O)OCC)CC2)c(C)n(C)c1C,x,i
CC(C)c1ccc(-c2cc(C(=O)N3CCOCC3)c3cc(Br)ccc3n2)cc1,-6,-6*
SMILES,KCNQ2 pot,KCNQ2 inh
CC(C)CNC(=O)COC(=O)C1c2ccccc2Oc2ccccc21,0.37,i
C=CCn1c(SCC(C)=O)nc2scc(-c3ccc(C)o3)c2c1=O,x,i
CCC(=O)c1ccc(OCC(O)CN(CCc2ccccc2)Cc2ccccc2)cc1 (configuration not stated),-7.56,-7.56*
COc1ccc(NC(=O)CCN2CCN(c3ccccc3F)CC2)c(OC)c1,x,i
CC(C)(C)c1nc2ccccc2c2nnc(SCC(=O)NCc3ccco3)n12,-6.47,-6.47*
CCn1nc(C(=O)OCC(=O)c2ccc(F)cc2)c2ccccc2c1=O,1.12,i
CCN1CCN(CC(=O)Nc2cc(C(F)(F)F)ccc2OCCOC)CC1,1.05,i
COc1ccc(-n2cccc2C=O)cc1,0.01,i
COc1ccc(Cn2ccnc2SCC(=O)Nc2ccccc2OC)cc1,-6.08,-6.08*
Cc1nc2c(c(C)nn2-c2ccccc2)c(C)c1CCC(=O)Nc1ccc(CN2CCCC2)cc1,-6.12,-6.12*
Cc1ccc(S(=O)(=O)/N=C(\N)c2ccc(Cl)cc2)cc1,0.01,i
O=C(/C=C/c1ccco1)NC(=S)Nc1cc(C(F)(F)F)ccc1N1CCOCC1,-7.27,-7.27*
O=c1c2c3c(sc2ncn1/N=C/c1ccc([N+](=O)[O-])o1)CCCC3,x,i
CC[C@@H]1CC=C[C@H]2[C@H]1C(=O)N(Cc1ccccc1)[C@H]2c1ccc2ccccc2c1,-5.65,-5.65*
Cc1ccsc1C(=O)N1CCN(c2ncc(C(F)(F)F)cc2Cl)CC1,1.79,i
CCOc1cc(N2CCOCC2)c(OCC)cc1NS(=O)(=O)c1cc(NC(C)=O)ccc1OC,x,i
Cc1cc(C(=O)N/N=C/c2cccc3ccccc23)c(C)o1,x,i
CCN(CC)C(=S)SCC(=O)NC12CC3CC(CC(C3)C1)C2,8.78*,i
CCn1c(COc2cccc(OC)c2)nnc1SCC(=O)Nc1ccccc1C(=O)OC,-5.71,-5.71*
COc1ccc(SCC(=O)c2cc(C)c(OC(=S)N(C)C)c(C)c2)cc1,x,i
Cc1cccc(N/C(N)=N/c2nc(C)c(Cc3ccccc3)c(=O)[nH]2)c1,0.43,i

# Assay outcomes: PubChem, Johns Hopkins Ion Channel Center
